Reference: PubChem BioAssay (NCATS)
Inconclusive results are not listed. For some of these results: Potency and affinity values are given separately. The source made the active and inactive calls.

Assays:
[1] = Ebola virus entry assay, ratio channel
[2] = Ebola virus entry assay, green channel fluorescence
[3] = Ebola virus entry assay, reporter ratio channel; AC50: Channel type: primary unless noted; outcome: Channel type: primary unless noted
[4] = Ebola virus entry assay, blue channel fluorescence
[5] = Ebola virus entry assay, blue channel (ratio component)
[6] = Ebola virus entry reporter assay, green channel fluorescence
[7] = Ebola virus entry cell assay, ratio channel
[8] = qHTS assay for measurement of the activity of small molecule inhibitors on Zika virus induced Caspase-3 activity in human astrocytoma cells (AID 1224859; active = well fitted curve in the direction sought with a large enough effect; an effect the other way counts as inactive or inconclusive); conditions: SNB-19 ZIKV-induced caspase-3/7, luminescence, 6 h; series mostly up to 45.7 µM
How it was run: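 Luminescence read-out (Caspase-Glo 3/7, 30 min RT) of caspase activity in SNB-19 cells infected 6 h with ZIKV, 2 FFU/cell, after 1 h compound pretreatment; % inhibition from induction normalised to uninfected (0%) and infected (100%) wells.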

[9] = qHTS assay to identify small molecule inhibitors of chordoma cells - UCH-1 (AID 1259355; active = well fitted curve in the direction sought with a large enough effect; an effect the other way counts as inactive or inconclusive; also: nearly all actives have a fitted effect of over 55% in size); conditions: UCH-1 chordoma viability, CellTiter-Glo, 48 h, combination; series mostly up to 46.1 µM
How it was run: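 800 cells/well, overnight attach; compounds pinned at 15 concs, then auranofin/camptothecin/doxorubicin/rubitecan/topotecan combo added; 48hr 37 C, 5% CO2; CellTiter-Glo, 30min RT, luminescence.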

[10] = qHTS assay to identify small molecule inhibitors of chordoma cells - UCH-2 (AID 1259356; active = well fitted curve in the direction sought with a large enough effect; an effect the other way counts as inactive or inconclusive); conditions: UCH-2 chordoma viability, CellTiter-Glo ATP luminescence, 48 h; series mostly up to 46.1 µM

Measured: AC50

CC(CN(C)C)C(C)(O)Cc1ccc(Cl)cc1 (stereo not given)
active: [3] 28.2 µM
inactive: [1] | [2]

COc1c(N2C[C@@H]3CCCN[C@@H]3C2)c(F)cc2c(=O)c(C(=O)O)cn(C3CC3)c12
not listed: [8] | [9] | [10]
inactive: all other assays above

NC(N)=NC(=O)Cc1c(Cl)cccc1Cl
not listed: [8] | [9] | [10]
inactive: all other assays above

CO[C@]12C[C@@H](COC(=O)c3cncc(Br)c3)CN(C)[C@@H]1Cc1cn(C)c3cccc2c13
active: [1] 20 µM | [3] 20 µM
inactive: [2]

O=c1[nH]c(=O)n([C@H]2C[C@H](O)[C@@H](CO)O2)cc1F
inactive: [1] | [2] | [4] | [3] | [5] | [7]

CCC1(C)CC(=O)NC1=O (stereo not given)
not listed: [8] | [9] | [10]
inactive: all other assays above

CN1C(CSCC(F)(F)F)Nc2cc(Cl)c(S(N)(=O)=O)cc2S1(=O)=O (stereo not given)
inactive: [1] | [2] | [4] | [3] | [5] | [7]

O=C(NCC1CCCCN1)c1cc(OCC(F)(F)F)ccc1OCC(F)(F)F (stereo not given)
inactive: [2]
active: [1] 35.5 µM | [3] 35.5 µM

CCN(CC)C(=O)/C(C#N)=C/c1cc(O)c(O)c([N+](=O)[O-])c1
not listed: [8] | [9] | [10]
inactive: all other assays above

CN=C(NC#N)NCCSCc1nc[nH]c1C
inactive: [1] | [2] | [4] | [3] | [5] | [7]

O=C(N[C@H](CO)[C@H](O)c1ccc([N+](=O)[O-])cc1)C(Cl)Cl
not listed: [8] | [9] | [10]
inactive: all other assays above

CC(C)(C)NCC(O)COc1ccc(NC(=O)NC2CCCCC2)cc1 (stereo not given)
active: [3] 39.8 µM
inactive: [1] | [2]

C[C@]12CCC(=O)C=C1CC[C@H]1[C@@H]3CC[C@](O)(C(=O)CO)[C@@]3(C)C[C@H](O)[C@@]12F
not listed: [8] | [9] | [10]
inactive: all other assays above

CCN1CC(CCN2CCOCC2)C(c2ccccc2)(c2ccccc2)C1=O (stereo not given)
inactive: [1] | [2] | [4] | [3] | [5] | [7]

Cc1cccc(C)c1OCC(=O)N[C@@H](Cc1ccccc1)[C@@H](O)C[C@H](Cc1ccccc1)NC(=O)[C@H](C(C)C)N1CCCNC1=O
inactive: [1] | [2]
active: [3] 39.8 µM

CC(C)N(CCC(C(N)=O)(c1ccccc1)c1ccccn1)C(C)C (stereo not given)
inactive: all assays above

CCn1cc(C(=O)O)c(=O)c2cc(F)c(N3CCNC(C)C3)c(F)c21 (stereo not given)
inactive: [1] | [2] | [4] | [3] | [5] | [7]

NC(=O)N1c2ccccc2C=Cc2ccccc21
not listed: [8] | [9] | [10]
inactive: all other assays above

CO[C@@]1(NC(=O)Cc2cccs2)C(=O)N2C(C(=O)O)=C(COC(N)=O)CS[C@@H]21
not listed: [8] | [9] | [10]
inactive: all other assays above

CC(C)[C@H](N)C(=O)OCCOCn1cnc2c(=O)[nH]c(N)nc21
not listed: [8] | [9] | [10]
inactive: all other assays above

CCc1cc(C(N)=S)ccn1
inactive: [1] | [2] | [4] | [3] | [5] | [7]

C#CCN[C@@H]1CCc2ccccc21
not listed: [8] | [9] | [10]
inactive: all other assays above

c1ccc2c(CC3=NCCN3)cccc2c1
active: [3] 39.8 µM
inactive: [1] | [2]

COCCCOc1ccnc(CS(=O)c2nc3ccccc3[nH]2)c1C (stereo not given)
not listed: [8] | [9] | [10]
inactive: all other assays above

Nc1ncn([C@H]2C[C@H](O)[C@@H](CO)O2)c(=O)n1
inactive: [1] | [2] | [4] | [3] | [5] | [7]

COc1cc(C=C2CCC/C(=C\c3ccc(O)c(OC)c3)C2=O)ccc1O
inactive: [2]
active: [1] 28.2 µM | [3] 28.2 µM

O=C1CN=C(c2ccccc2)c2cc([N+](=O)[O-])ccc2N1
inactive: all assays above
